Here are results for 18 molecules from PubChem BioAssay (NCATS).

Experiment [1] is described as follows: qHTS profiling of the MIPE4 collection as inhibitors of Plasmodium falciparum (3D7) proliferation (AID 743344).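 Note: scaled between DMSO vehicle wells and 0.29 µM artemisinin as full inhibition.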 As to conditions: P. falciparum 3D7 in erythrocytes, SYBR Green DNA fluorescence, 72 h; at 28.5 µM unless noted. In short, it runs like this: (§1)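 Erythrocytes infected with P. falciparum (0.3% parasitemia, 2.5% hematocrit) incubated with compounds 72 h at 37 C, 5% CO2. Lysis with saponin/Triton buffer containing SYBR Green I, overnight at room temperature in the dark; DNA fluorescence (485/535 nm) normalised to 0.29 uM artemisinin and DMSO.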
In general terms: qHTS replaces the single test concentration by a dilution series.

A short description of experiment [2]: qHTS profiling of the MIPE4 collection as inhibitors of Plasmodium falciparum (DD2) proliferation (AID 743345). The following applies: P. falciparum Dd2 in erythrocytes, SYBR Green DNA, 72 h; at 28.5 µM unless noted. In short, it runs like this:
as §1

The nature of experiment [3]: qHTS profiling of the MIPE4 collection as inhibitors of Plasmodium falciparum (DD2) proliferation (Rep 2) (AID 743346). The following applies: P. falciparum Dd2 in erythrocytes, SYBR Green DNA, 72 h; at 28.5 µM unless noted. A digest of the protocol:
as §1

The nature of experiment [4]: qHTS profiling of the MIPE4 collection as inhibitors of Plasmodium falciparum (HB3) proliferation (AID 743347).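 Note: plate controls were DMSO vehicle wells for no effect and artemisinin wells for full effect.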 The following applies: P. falciparum HB3 in erythrocytes, SYBR Green DNA, 72 h; at 28.5 µM unless noted. In short, it runs like this:
as §1

The nature of experiment [5]: qHTS Assay for Identifying Gametocytocidal Compounds (AID 743244; active = well fitted curve in the direction sought with a large enough effect; an effect the other way counts as inactive or inconclusive; note: potency is the fitted concentration of half-maximal effect;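 for max response: % is set by controls: 0 for no effect and ±100 for the full control effect; actives lower the fluorescent signal which means gametocytes are killed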). As to conditions: P. falciparum 3D7 stage III-V gametocytes, alamarBlue, 72 h; max response: stronger effect = lower value. In short, it runs like this: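 Late gametocytes (III–V), P. falciparum 3D7; 72 h drug, then 24 h alamarBlue; resazurin reduction read by fluorescence.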
Experiment [6] is described as follows: qHTS profiling for inhibitors of Plasmodium falciparum (DD2) proliferation (AID 743323). The following applies: lower = more inhibition; at 28.7 µM (top of the series) unless noted. A digest of the protocol:
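P. falciparum Dd2-infected erythrocytes (0.3% parasitemia, 2.5% hematocrit) exposed 72 h at 37 C, 5% CO2. Lysis with SYBR Green, overnight at room temperature, fluorescence 485/535 nm; normalized to 0.29 uM artemisinin and DMSO.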

The nature of experiment [7]: qHTS profiling for inhibitors of Plasmodium falciparum (HB3) proliferation (AID 743324; active = well fitted curve in the direction sought with a large enough effect; an effect the other way counts as inactive or inconclusive;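 note: 100% = DMSO vehicle wells and 0% = artemisinin-treated control wells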). As to conditions: Plasmodium falciparum HB3 blood-stage proliferation; at 28.7 µM (top of the series) unless noted. In short, it runs like this: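 P. falciparum HB3 grown in erythrocytes (0.3% parasitemia, 2.5% hematocrit final) with compound for 72 h at 37 C, 5% CO2. Parasite DNA detected by SYBR Green after saponin/triton lysis overnight; normalized to 0.29 uM artemisinin and DMSO.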

Experiment [8] in a line: qHTS assay for cell viability of HEK293 cells (AID 743288; active = well fitted curve in the direction sought with a large enough effect; an effect the other way counts as inactive or inconclusive; note: nearly all actives have a fitted effect of over 50% in size; note: potency is the fitted concentration of half-maximal effect; for max response: % is set by controls: 0 for no effect and ±100 for the full control effect). The following applies: ATP luminescence (CellTiter-Glo), 18 h; max response: stronger effect = lower value. In short, it runs like this: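 The Tox21 protocol used parental HEK293 cells treated for 18 h at 37 C with compounds delivered by pintool; ATP-coupled luminescence after 30 min at room temperature gave viability.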

Experiment [9] is described as follows: qHTS assay for cell viability of the p53RE-bla HCT-116 cell line (AID 743292; active = well fitted curve in the direction sought with a large enough effect; an effect the other way counts as inactive or inconclusive; note: nearly all actives have a fitted effect of over 55% in size; note: potency is the fitted concentration of half-maximal effect). In short, it runs like this: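 Compound-exposed HCT-116 (p53RE-bla) cells, 4,000 per well, were kept 16 h at 37 C following a 5 h preincubation. Cell number was estimated from total ATP by CellTiter-Glo luminescence read after 30 min at room temperature.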

Several values for one entry are separate records, joined by “and”; a condition that tells them apart may be missing. Equal values may be shown once. Inconclusive results are not listed. Activity calls are given as the source filed them. Unless noted, the rule behind the calls is not given here.

In turn, `C[C@]12CCC(=O)C=C1CC[C@@H]1[C@H]2[C@@H](O)C[C@@]2(C)[C@H]1CC[C@]2(O)C(=O)CO` registered a parasite growth, % of DMSO control in experiment [1] of 76.9%. In addition, the parasite growth remaining, % of DMSO control (lower = more inhibition) in experiment [2] was determined as 93.1%. In experiment [3], the parasite growth, % of control (lower = inhibition) stood at 74.9%.

`O=C(NOCC1CC1)c1ccc(F)c(F)c1Nc1ccc(I)cc1Cl` displayed a parasite growth, % of DMSO control in experiment [1] of 24.6%. The parasite growth remaining, % of DMSO control (lower = more inhibition) in experiment [2] was 91.6%. Further, the parasite growth, % of control (lower = inhibition) in experiment [3] amounted to 56.1%. The growth, % of control in experiment [4] was 63.7%.

As to `O=C1c2c(O)cc(O)cc2OC(c2ccc(O)c(O)c2)C1O` (stereo not given), the max response in experiment [5] was -8.7% (inactive). In experiment [1], the parasite growth, % of DMSO control came out at 75.5%. Also, the parasite growth remaining, % of DMSO control (lower = more inhibition) in experiment [2] was found to be 93.8%. Further, the parasite growth, % of control (lower = inhibition) in experiment [3] was found to be 64.4%. In addition, the growth, % of control in [4] stood at 99.5%.

Regarding `O=C(c1ccccc1)c1ccc2n1CCC2C(=O)O` (stereo not given), the max response in experiment [5] was 44.1% (inactive) and 46.1% (inactive). For the same molecule, in [1], the parasite growth, % of DMSO control was 67.8%. Further, the parasite growth remaining, % of DMSO control (lower = more inhibition) in [2] amounted to 107%. For the same molecule, the parasite growth, % of control (lower = inhibition) in experiment [3] stood at 121%. The growth, % of control in experiment [4] stood at 104%.

The molecule `CN(C)[C@@H](CCOc1cccc2ccccc12)c1ccccc1` showed a parasite growth, % of DMSO control in [1] of 18.8%. For the same molecule, the parasite growth remaining, % of DMSO control (lower = more inhibition) in experiment [2] came to 14.4%.

For the molecule `COC(=O)C1=C(C)NC(C)=C(C(=O)OCCCN2CCC(c3ccccc3)(c3ccccc3)CC2)C1c1cccc([N+](=O)[O-])c1` (stereo not given), in [5], the Potency is 10 µM (active). The same molecule returned a parasite growth, % of DMSO control in [1] of 114%. For the same molecule, the parasite growth remaining, % of DMSO control (lower = more inhibition) in experiment [2] is 107%. The parasite growth, % of control (lower = inhibition) in experiment [3] was 86.6%. This molecule yielded a growth, % of control in experiment [4] of 102%.

On to `Nc1ccn([C@@H]2O[C@H](CO)[C@@H](O)C2O)c(=O)n1` (stereo not given in full), for which, in [5], the max response is 0.0114% (inactive) and -8.34% (inactive). The molecule further yielded a parasite growth, % of DMSO control in experiment [1] of 89.3%. Further, in experiment [2], the parasite growth remaining, % of DMSO control (lower = more inhibition) was 137%. In addition, in experiment [3], the parasite growth, % of control (lower = inhibition) amounted to 71%.

For `Clc1ccc2c(N3CCN(CCCN4CCN(c5ccnc6cc(Cl)ccc56)CC4)CC3)ccnc2c1`, the parasite growth, % of DMSO control in experiment [1] was found to be 18.8% [at 9.64 µM]. Moreover, in experiment [3], the parasite growth, % of control (lower = inhibition) is 21.1% [at 9.64 µM]. The same molecule showed a growth, % of control in experiment [4] of 14.1% [at 9.64 µM].

Turning to `CC(=O)NC[C@H]1CN(c2ccc(N3CCOCC3)c(F)c2)C(=O)O1`, the max response in experiment [5] was 1.95% (inactive). The parasite growth, % of DMSO control in [1] worked out at 65.6%. In addition, in [2], the parasite growth remaining, % of DMSO control (lower = more inhibition) was 87.8%. The parasite growth, % of control (lower = inhibition) in experiment [3] worked out at 51.6%. In addition, the growth, % of control in experiment [4] was 94.8%.

In experiment [6], `CCN(CC)CCOc1ccc(Nc2ncc3cc(-c4c(Cl)cccc4Cl)c(=O)n(C)c3n2)cc1` showed an activity, percent of control of 1.4%. Besides, the remaining proliferation (% of control), lower = more inhibition in experiment [7] is -0.176%. The parasite growth, % of DMSO control in experiment [1] is 6.09%. In addition, the parasite growth remaining, % of DMSO control (lower = more inhibition) in experiment [2] was 8.57%. Further, the parasite growth, % of control (lower = inhibition) in [3] is 10.6%. For the same molecule, the growth, % of control in experiment [4] turned out to be 4.26%.

Molecule `Clc1ccc(C(Cn2ccnc2)OCc2c(Cl)cccc2Cl)c(Cl)c1` (stereo not given) had a parasite growth, % of DMSO control in [1] of 4.82%. In experiment [2], the parasite growth remaining, % of DMSO control (lower = more inhibition) was 9.61%. Also, the parasite growth, % of control (lower = inhibition) in experiment [3] was determined as 14.8%. Besides, the growth, % of control in [4] is 7.46%.

As to `Cc1cc(=O)c2c(O)c3c(O)cc(=O)c4c3c3c(cc(O)c1c23)C(C)(C)C=4O`, the max response in experiment [5] is -6.69% (inactive). Besides, the parasite growth, % of DMSO control in experiment [1] worked out at 6.69%. The parasite growth remaining, % of DMSO control (lower = more inhibition) in [2] stood at 23.7%. Besides, the parasite growth, % of control (lower = inhibition) in [3] stood at 13.7%. This molecule registered a growth, % of control in experiment [4] of 5.99%.

For the molecule `Cc1cc(O)c2c(c1)C(=O)c1cc(O)cc(O)c1C2=O`, the max response in experiment [5] was 14.5% (inactive). For the same molecule, the Potency is 44.7 µM (active) in experiment [8] and 31.6 µM (active) in experiment [9]. For the same molecule, the growth, % of control in experiment [4] amounted to 98.6%.

As to `CC(C)Oc1ccc2c(=O)c(-c3ccccc3)coc2c1`, the max response in experiment [5] was -8.04% (inactive) and -1.57% (inactive). The parasite growth, % of DMSO control in [1] came to 75.9%. Besides, the parasite growth, % of control (lower = inhibition) in experiment [3] turned out to be 60%. For the same molecule, the growth, % of control in experiment [4] came out at 54.5%.

`CCCCCCCCOc1ccccc1C(=O)Nc1ccc(C(=O)OCC[N+](C)(CC)CC)cc1` had a parasite growth, % of DMSO control in [1] of 9.2%. Further, the parasite growth remaining, % of DMSO control (lower = more inhibition) in experiment [2] is 5.8%. Also, in experiment [3], the parasite growth, % of control (lower = inhibition) is 26.3%. Moreover, the growth, % of control in [4] was determined as 8.46%.

For the molecule `COc1cc2c(cc1OC)C1CC(=O)C(CC(C)C)CN1CC2` (stereo not given), in experiment [5], the max response is 30.1% (inactive). In experiment [1], this molecule yielded a parasite growth, % of DMSO control of 82.2%. For the same molecule, the parasite growth remaining, % of DMSO control (lower = more inhibition) in [2] was found to be 7.77%. Besides, the parasite growth, % of control (lower = inhibition) in experiment [3] is 77.8%.

With `CCCCC(CC)COC(=O)C(C#N)=C(c1ccccc1)c1ccccc1` (stereo not given), the figures for the max response in experiment [5] and in experiment [8] were 17.2% (inactive) and -27.9% (inactive), respectively. Moreover, in [9], the Potency entry is “inactive”. In experiment [1], this molecule showed a parasite growth, % of DMSO control of 9.47%. For the same molecule, the parasite growth remaining, % of DMSO control (lower = more inhibition) in experiment [2] was 18.3%. The parasite growth, % of control (lower = inhibition) in [3] came out at 11.9%.

Regarding `Cc1cccc(C)c1OCC(=O)N[C@@H](Cc1ccccc1)[C@@H](O)C[C@H](Cc1ccccc1)NC(=O)[C@H](C(C)C)N1CCCNC1=O`, the Potency in [5] was 11.2 µM (active) and 6.62 µM (active). Further, in experiment [6], the activity, percent of control is 0.873%. Moreover, in experiment [7], the remaining proliferation (% of control), lower = more inhibition was 0.361%. Besides, in [1], the parasite growth, % of DMSO control stood at 6.88%. For the same molecule, the parasite growth remaining, % of DMSO control (lower = more inhibition) in [2] worked out at 8.67%. The parasite growth, % of control (lower = inhibition) in [3] came out at 16.3%. This molecule displayed a growth, % of control in experiment [4] of 3.91%.
